Assay results taken from the OligoGym collection.

Experiments:
Assay in all cases: pooled miR-30 sensor sort-seq; sequence = guide strand
Details in all cases: shRNA
[1] = molecular target: ATP7B
[2] = molecular target: ATP6V0A4
[3] = molecular target: ATP8A2
[4] = molecular target: AVPR1B
[5] = molecular target: ATP8B3
Note: reference of the scale not given here.

Work on AAACATCACAGTCTTTATCTTG yielded a sensor-assay potency score (higher = more potent) [1] of -0.586.

TTCTAGAACAGTCTCCAGGGTA gave a sensor-assay potency score (higher = more potent) [2] of -0.117.

Work on TTTCGTCACAGGATCCTCCAGA yielded a sensor-assay potency score (higher = more potent) [2] of 0.303.

With TCATCGTCTGCTGCAGCGCTGT the sensor-assay potency score (higher = more potent) [1] was -1.45.

Work on TTGTCAAACATCACAGTCTTTA yielded a sensor-assay potency score (higher = more potent) [1] of -0.992.

In the case of TCAATGTTCTTCAACAGCCTGG, the sensor-assay potency score (higher = more potent) [3] was -0.00859.

TGACTCGCCTCTCACCTTCTAC gave a sensor-assay potency score (higher = more potent) [1] of -1.09.

Sequence TTGGGGTTCTTTGACATCTGAG has a sensor-assay potency score (higher = more potent) [1] of -0.597.

TGTCTGTCCTTTCATCTCGTGG was tested, and the sensor-assay potency score (higher = more potent) [1] was -1.22.

In the case of TTATCTTGTGCGCCATCTCCAG, the sensor-assay potency score (higher = more potent) [1] was -0.947.

Work on TTTTTCTAGAACAGTCTCCAGG yielded a sensor-assay potency score (higher = more potent) [2] of -0.591.

Sequence TTTTTGGTCCTGATGAAACTGT has a sensor-assay potency score (higher = more potent) [1] of -0.518.

TTGACATCTGAGCCTCTTCCAC gave a sensor-assay potency score (higher = more potent) [1] of -1.39.

Sequence AACATCACAGTCTTTATCTTGT has a sensor-assay potency score (higher = more potent) [1] of -0.258.

Sequence ATCTGGACACTGAAGAAGGGAG has a sensor-assay potency score (higher = more potent) [4] of -1.3.

For TTTGTCTCCTGTCAACACCCAT, the sensor-assay potency score (higher = more potent) [3] was -1.17.

Work on TTGATCTCTTGAGAGGCGCTTT yielded a sensor-assay potency score (higher = more potent) [3] of -0.359.

With AAACATGCTGAGCACCTGCAGG the sensor-assay potency score (higher = more potent) [4] was -1.16.

With TAGGTTTTTACAGATCTCATGG the sensor-assay potency score (higher = more potent) [4] was 0.26.

For TTAGGTTTTTACAGATCTCATG, the sensor-assay potency score (higher = more potent) [4] was -1.16.

In the case of TTGGTCAACAGCAACTTCTCAG, the sensor-assay potency score (higher = more potent) [5] was -0.358.

In the case of TTGGCCAGCTCCTCATCCCGGC, the sensor-assay potency score (higher = more potent) [4] was -0.765.

In the case of TTGGTGGAATCTTCATCAGGGG, the sensor-assay potency score (higher = more potent) [4] was -0.225.

Sequence TTGAAGCCCATGTAGATCCAGG has a sensor-assay potency score (higher = more potent) [4] of -0.752.

Sequence TAATTTTTGTGTCAAAACCAGC has a sensor-assay potency score (higher = more potent) [5] of -1.1.

TAGAAGTTGTACTTGGCCGTGC was tested, and the sensor-assay potency score (higher = more potent) [5] was 1.18.

In the case of ATCAGGGGCATTCTTGTCCCAC, the sensor-assay potency score (higher = more potent) [4] was -1.06.

In the case of TAAATGACCAGTCCATAGCAGG, the sensor-assay potency score (higher = more potent) [5] was -1.07.

TTCTTGTCCCACACGGACCACA showed a sensor-assay potency score (higher = more potent) [4] of -1.03.

Sequence TTCCTGACTAACAGCTCCGTGT has a sensor-assay potency score (higher = more potent) [3] of -0.616.

Sequence TTTTAGGTTTTTACAGATCTCA has a sensor-assay potency score (higher = more potent) [4] of -0.253.

With TTCTTTGACTGAGAAACCGAAG the sensor-assay potency score (higher = more potent) [5] was -1.15.

In the case of TTTTTGTGTCAAAACCAGCATA, the sensor-assay potency score (higher = more potent) [5] was -0.74.

TTGACTTTTAGGTTTTTACAGA showed a sensor-assay potency score (higher = more potent) [4] of -0.906.

TTGTCTCCTGTCAACACCCATA was tested, and the sensor-assay potency score (higher = more potent) [3] was -1.33.

For TTGGTCTTGTATTTCTTCCTTT, the sensor-assay potency score (higher = more potent) [5] was -0.502.

Sequence TTTTTACAGATCTCATGGCAGA has a sensor-assay potency score (higher = more potent) [4] of -0.895.

For TTTGATGTTGCTCTTCTTGAGA, the sensor-assay potency score (higher = more potent) [5] was -0.55.

Sequence TGTGTCTTGACTTTTAGGTTTT has a sensor-assay potency score (higher = more potent) [4] of -1.08.

TAGTACATCTGCACGTCCCAGT showed a sensor-assay potency score (higher = more potent) [5] of 0.127.

For TTGACTGAGAAACCGAAGCCGA, the sensor-assay potency score (higher = more potent) [5] was -0.857.

Work on TTCACTGTTCGGATCTTGGCCC yielded a sensor-assay potency score (higher = more potent) [4] of 0.0628.
